Assay results: the supplement of paper PMC6555819

Experiments:
Test in all cases: PBM binding z-score (relative to random genomic background probes); higher = stronger binding; sequences stand for … in GC…GCGATTGACAGCGTAGAATGAAGG
[1] = tested on: RARg:RXRa (NR concentration 270 nM, RXRa partner concentration 90 nM)
Outline: (§1)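 Regression normalization was applied to scanned fluorescence from custom Agilent 4×180K protein-binding microarrays. Before scanning, arrays were incubated 1 h with ligand-free nuclear receptor dimers, and binding was detected with antibodies against each partner (one per run). Binding z-scores use the random background probes as reference.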

[2] = tested on: RARg homodimer (NR concentration 270 nM)
Outline: as §1

[3] = tested on: RXRa DBDmut IVT, anti-RXR (DBD mutation: RXRa K156A/R161A, NR concentration 90 nM)
Outline: as §1

[4] = tested on: RXRa homodimer (NR concentration 180 nM)
Outline: as §1

[5] = tested on: THRa:RXRa (NR concentration 90 nM, RXRa partner concentration 90 nM)
Outline: as §1

[6] = tested on: THRa homodimer (NR concentration 90 nM)
Outline: as §1

[7] = tested on: VDR homodimer (NR concentration 270 nM)
Outline: as §1

Sequence	PBM binding z-score [1]	PBM binding z-score [2]	PBM binding z-score [3]	PBM binding z-score [4]	PBM binding z-score [5]	PBM binding z-score [6]	PBM binding z-score [7]
TCTAGTTGGTCTAAGGTCACACACTCGAAATGCG	4.63	4.37	2.21	4.71	4.63	5.66	2.99
CTATGTAGGTTAGGGGGGTCATTCAGTTTGAAAG	5.7	4.91	3.23	5.83	4.21	3.25	6.97
CAAACCAGGTCAAAGGTCAAAGTCGAGCCAACCA	8.97	7.49	3.71	–	5.07	2.57	3.91
CCTACTGGGCCGTTCAGAGGTCATTGATCATATG	3.7	2.47	0.516	3.46	2.86	1.42	2.97
CAAACCAGGTCACAGAGGTCAAAGTCCGTGCGTA	7.52	7.53	4.06	8.5	–	3.92	8.47
CGAACTAGGTCGCCAGGACAGTGAAGAGGTTGGA	0.757	1.27	0.47	0.761	1.68	0.578	-0.15
TCGTGTAGGTTACGGGGGCATTCAGGGATGAAGA	4.09	3.31	2.75	3.35	4.09	2.66	3.98
ATATGTAGGTTACCTGGGGTCATTCAGACTAGGC	4.46	3.44	1.99	5.78	–	3.39	5.34
CCTAGTTGGTCAAGGTCACACCCGCTATAGGTAC	4.26	4.56	1.78	4.2	3.94	4.24	3.57
CGTCCAAGGTCATAGGAGGTCAATGAAGACAGAT	6.94	7.28	3.99	7.15	–	3.89	4.97
TACCCTAGGTCATGGGCCAGTATACCACGCGAAC	4.53	4.92	0.55	4	3.26	2.22	1.35
CGTCAAAGTTCAACTAAGGTTACGTAAAGCACGC	6.64	7.26	4.73	6.03	–	2.2	4.89
GGAACGAGGGCATTCGAGTTCATAGCATGGCGAT	2.51	2.58	3.99	2.5	–	-0.00454	8.72
GATACAGGGTCGGCTAGAGGCCAGAGTATGGAAA	4.14	1.5	-0.0719	1.49	1.22	-0.62	0.35
CGTACAAGGTCAAAGGTCAGTGAAGAGATGACGG	8.95	8.28	4.22	10.5	4.71	2.58	4.13
CTACCAAGGTCAACAAGGTCGTTGATTACTATTC	6.87	6.92	4.65	6.84	–	3.68	7.86
CAAACTAGGTCACGAGAGGTCAAAGTCGAATGAC	7.59	8.3	2.82	7.93	–	2.88	5.09
CGTTCAAGGTCAAAGGTCAGTGAAGAGATGACGG	8.78	8.73	4.53	10.3	5.04	3.34	3.81
CCTTACGGGTCCCTCCAGGTTATAGCATCGGAGT	0.0762	0.0141	-1.22	0.2	3.05	0.1	0.267
CGTCCAAGGTCATATGAGGTCAGTGAAGACAGAT	6.88	7.55	4.62	7.07	–	4.58	6.28
AGAATGAGGTTACCAAAGGTCAGGGAAACGCTTG	6.29	5.66	1.72	7.02	–	2.11	1.92
GCATATAGGTAATACAAGGTCAAAGTCCGATTGT	3.39	2.81	1.43	3.97	–	3.05	2.68
TCTAGTTGGTCACGGAGGTCCCACACGACGGGTA	1.02	1.61	0.484	0.931	0.42	0.108	-0.235
CCGAGTAGGTTACGAGGGGTCATTCAGTGCGAAT	5.1	3.76	1.89	5.85	–	0.607	5.41
CGAACGAGGTCACCAGGACAGTGAAGAGGTTGGA	7.15	7.24	4.32	–	4.66	3.86	3.87
CCTTAAGGGTCACGAGGTTATAGCACGACGAGCG	–	7.23	3.17	–	4.24	1.24	2.91
CCAACTAGGTCAAAGGACAGTGAAAGGCGACGTA	–	4.53	1.91	3.05	2.4	0.765	0.866
TAGCCTAGTTCATGCGGGCCAGTATAGTGTCGGC	–	0.586	1.71	0.0808	–	-0.684	1.56
CCGAGAAGGTTACGAGGGGGCATTCAGTGCGAAT	–	3.13	1.65	3.45	4.4	0.555	3.67
ACTTACGGGTCAACGAGGTCATAGCACGCGTATA	7.14	6.95	3.65	–	–	3.64	7.5
